± gives the standard deviation of the averaged measurements.
Legend:
Conditions in all cases: concentration: 10 µM; 24 h
[1] = system: HCC1569; assay: cell number relative to DMSO (% of DMSO); higher = more cells (less growth inhibition / toxicity)
Summary of the method: (§1)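 In 384-well plates holding 800 HCC1569 or TDF cells per well in RPMI with 10% FBS, compounds were tested at 10 µM for 24 h at 37 °C in triplicate. Fixation used 3.7% formaldehyde. Staining used a rabbit anti-H1.0 antibody with an AlexaFluor 647 secondary, plus DAPI. Each value, H1.0 nuclear intensity or cell number, is a median of replicates shown as percent of the plate control, and HCC1569 values were smoothed for positional effects.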

[2] = system: TDF; assay: as above
Summary of the method: as §1

[3] = system: TDF; assay: H1.0 immunofluorescence intensity relative to DMSO (% of DMSO); higher = stronger H1.0 induction, active = 120 or more
Summary of the method: as §1

[4] = system: HCC1569; assay: H1.0 immunofluorescence intensity relative to DMSO (% of DMSO); higher = stronger H1.0 induction, active = 140 or more
Summary of the method: as §1
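For H1.0 immunofluorescence intensity relative to DMSO in this document: TDF is a line of transformed human dermal fibroblasts of mesenchymal origin.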
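For cell number relative to DMSO in this document: TDF denotes transformed human dermal fibroblasts of mesenchymal origin.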

Row | Structure (SMILES) | cell number [1] | cell number [2] | H1.0 immunofluorescence intensity [3] | H1.0 immunofluorescence intensity [4]
1 | NCCCCCCCCCCN [1,10-Diaminodecane] | 101 | 98.7 | 89.4 (inactive) | 88.5 (inactive)
2 | CC(C)(C)n1nc(-c2ccc(Cl)cc2)c2c(N)ncnc21 | 67.2 | 107 | 99.8 (inactive) | 182 (active)
3 | OCCC#Cc1nc(-c2ccc(F)cc2)c(-c2ccncc2)n1CCCc1ccccc1 | 91.8 | 105 | 82.7 (inactive) | 111 (inactive)
4 | CCCCCCCNC1CCCC1CCCCCCC(=O)O (racemic) | 99.7 | 93.5 | 88.5 (inactive) | 89.4 (inactive)
5 | O=C1Nc2cc(Br)ccc2C1=C1N=c2ccccc2=C1NO [GSK-3 Inhibitor IX] | 56.3 | 70.1 | 112 (inactive) | 222 (active)
6 | CCC1(O)CC2CN(CCc3c([nH]c4ccccc34)C(C(=O)OC)(c3cc4c(cc3OC)N(C=O)C3C(O)(C(=O)OC)C(OC(C)=O)C5(CC)C=CCN6CCC43C65)C2)C1.O=S(=O)(O)O (stereo not given) [Vincristine sulfate] | 57.3 ± 1 | 9.46 ± 1.6 | 167 (active) | 151 (active)
7 | COC(=O)C1C(O)CCC2CN3CCc4c([nH]c5ccccc45)C3CC21 (stereo not given) [Corynanthine] | 106 | 94.3 | 102 (inactive) | 95.3 (inactive)
8 | CC(C)n1cnc2c(NCc3ccccc3)nc(NCCO)nc21 [N9-Isopropylolomoucine] | 46 | 105 | 95 (inactive) | 314 (active)
9 | CC(C)(C)C(=O)OCOC(=O)[C@@H]1N2C(=O)[C@@H](/N=C/N3CCCCCC3)[C@H]2SC1(C)C | 84.7 | 93.4 | 89 (inactive) | 115 (inactive)
10 | CC1=NC(=NNc2ccc(S(=O)(=O)[O-])cc2S(=O)(=O)[O-])C(COP(=O)([O-])[O-])=C(C=O)C1=O.[Na+].[Na+].[Na+].[Na+] | 102 | 103 | 90.1 (inactive) | 97.3 (inactive)
11 | O=c1c(-c2ccc(O)cc2)coc2cc(O)cc(O)c12 | 97.6 | 100 | 96.6 (inactive) | 104 (inactive)
12 | Nc1nc(Nc2ccc(S(N)(=O)=O)cc2)nn1C(=S)Nc1c(F)cccc1F [Cdk1/2 Inhibitor III] | 51.9 | 14.2 | 133 (active) | 128 (inactive)
13 | O=C(O)CCCC=CCC1C(=O)CC(O)C1C=CC(O)CCc1ccccc1 (stereo not given) [17-Phenyl-trinor-prostaglanding E2] | 105 | 102 | 106 (inactive) | 97.5 (inactive)
14 | O=S(=O)(O)C1CCNCC1 [Piperidine-4-sulphonic acid] | 92.6 | 101 | 89 (inactive) | 122 (inactive)
15 | CSc1ccc(/C=C2/C(C)=C(CC(=O)O)c3cc(F)ccc32)cc1 | 103 | 105 | 99.8 (inactive) | 102 (inactive)
16 | CN(C)C(N)=NCCCC(N)C(=O)O.Cl (stereo not given) [N^G,N^G-Dimethylarginine hydrochloride] | 104 | 96.5 | 91.6 (inactive) | 94.5 (inactive)
17 | CCCn1c(=O)[nH]c(=O)c2[nH]cnc21 [3-n-Propylxanthine] | 104 | 105 | 92.3 (inactive) | 101 (inactive)
18 | CC1CC=CC=CC=CC=CC(OC2OC(C)C(O)C(N)C2O)CC2OC(O)(CC(O)CC3OC3C=CC(=O)O1)CC(O)C2C(=O)O (stereo not given) [Pimaricin] | 106 | 94 | 94.9 (inactive) | 88.8 (inactive)
19 | Nc1nc(OCc2cc(Br)cs2)c2[nH]cnc2n1 [6-[(4-bromo-2-thienyl)methoxy]-1H-purin-2-amine] | 101 | 107 | 97.7 (inactive) | 113 (inactive)
20 | CN1C2CCC1CC(OC(=O)c1c[nH]c3ccccc13)C2 (stereo not given) [Tropisetron] | 102 | 92.9 | 101 (inactive) | 112 (inactive)
21 | CNC1C(OC2OC(CO)C(N)C(O)C2O)OC2CC(N)C(OC3C(N)CC(N)C(O)C3O)OC2C1O (stereo not given) [Apramycin] | 106 | 96.3 | 98.5 (inactive) | 117 (inactive)
22 | CC(Nc1nc(N2CCCC2)nc2ccccc12)c1ccccc1 (stereo not given) [N-(1-phenylethyl)-N-[2-(1-pyrrolidinyl)-4-quinazolinyl]amine] | 83.8 | 75.1 | 123 (active) | 120 (inactive)
23 | NC1(C(=O)O)CCc2cc(C(=O)O)ccc21 (stereo not given) | 101 | 113 | 88.5 (inactive) | 84.5 (inactive)

Row | Structure (SMILES) | cell number [1] | cell number [2] | H1.0 immunofluorescence intensity [3] | H1.0 immunofluorescence intensity [4]
24 | NC(CCC(=O)NC(CS)C(=O)NCC(=O)O)C(=O)O (stereo not given) [Glutathione] | 101 | 96.1 | 91 (inactive) | 93 (inactive)
25 | CN(C)CCn1cc(S(=O)(=O)c2cccc(F)c2)c2cccnc21 | 99.5 | 74.4 | 127 (active) | 111 (inactive)
26 | NC(=O)c1cccc(-c2cccc(OC(=O)NC3CCCCC3)c2)c1 | 97.3 | 97.5 | 105 (inactive) | 124 (inactive)
27 | CC(=O)NC(Cc1c[nH]c2ccccc12)C(=O)OCc1cc(C(F)(F)F)cc(C(F)(F)F)c1 (stereo not given) | 102 | 103 | 93.2 (inactive) | 90.8 (inactive)
28 | Oc1cc(O)c2c(c1)OC(c1ccc(O)c(O)c1)C(O)C2 (single isomer, unassigned; (-)) [(-)-Epicatechin] | 102 | 106 | 100 (inactive) | 89.2 (inactive)
29 | CC1(C)CNc2cc(NC(=O)c3cccnc3NCc3ccncc3)ccc21 [Motesanib] | 90 | 91.4 | 107 (inactive) | 106 (inactive)
30 | CC(=Cc1ccc(C(=O)O)cc1)c1ccc2c(c1)C(C)(C)CCC2(C)C | 100.2 ± 0.57 | 106 ± 2.4 | 89.4 (inactive) | 111 (inactive)
31 | CON=C(C(=O)NC1C(=O)N2C(C(=O)[O-])=C(COC(C)=O)CSC12)c1csc(N)n1.[Na+] (stereo not given) [Cefotaxime sodium] | 103 | 117 | 92.3 (inactive) | 87 (inactive)
32 | CC(C)N=c1cc2n(-c3ccc(Cl)cc3)c3ccccc3nc-2cc1Nc1ccc(Cl)cc1 | 89.6 | 72.2 | 109 (inactive) | 118 (inactive)
33 | COCCc1ccc(OCC(O)CNC(C)C)cc1.COCCc1ccc(OCC(O)CNC(C)C)cc1.O=C(O)C(O)C(O)C(=O)O (racemic) | 99.5 | 106 | 95.6 (inactive) | 108 (inactive)
34 | [Cl-].[Li+] [Lithium Chloride] | 101 | 109 | 92.2 (inactive) | 88 (inactive)
35 | O=C(O)[C@H]1C[C@H](C(=O)O)N1 (relative stereo) [trans-Azetidine-2,4-dicarboxylic acid] | 95.1 | 106 | 91.5 (inactive) | 90.5 (inactive)
36 | Cl.NC(CO)C(=O)NNCc1ccc(O)c(O)c1O (stereo not given) [Benserazide hydrochloride] | 91.1 | 95.6 | 98.3 (inactive) | 96.3 (inactive)
37 | NS(=O)(=O)c1cc(C2(O)NC(=O)c3ccccc32)ccc1Cl (stereo not given) | 101 | 98.1 | 96.1 (inactive) | 104 (inactive)
38 | CC(Cc1ccccc1)Nc1ncnc2c1ncn2C1OC(CO)C(O)C1O (stereo not drawn) [R(-)-N6-(2-Phenylisopropyl)adenosine] | 107 | 96.5 | 93.6 (inactive) | 102 (inactive)
39 | CC(=O)C1CCC2C3CC=C4CC(OS(=O)(=O)[O-])CCC4(C)C3CCC12C.[Na+] (stereo not given) [Pregnenolone sulfate sodium] | 105 | 110 | 95.8 (inactive) | 97.8 (inactive)
40 | O=C(C=CC=Cc1ccc2c(c1)OCO2)N1CCCCC1 [Piperine] | 100 | 97 | 96.8 (inactive) | 104 (inactive)
41 | CCC=CCC=CCC=CCC=CCCCCC(=O)O.[Na] [6(Z), 9(Z), 12(Z), 15(Z)-Octadecatetraenoic acid] | 102 | 91.9 | 106 (inactive) | 102 (inactive)
42 | O=c1ccc2cc(O)c(O)cc2o1 [Esculetin] | 101 | 94.7 | 99.6 (inactive) | 101 (inactive)
43 | Brc1ccc(C2CN3CCSC3=N2)cc1.O=C(O)C(=O)O (stereo not drawn) [S(-)-p-Bromotetramisole oxalate] | 107 | 107 | 99.6 (inactive) | 94.6 (inactive)
44 | Cc1cc(C(C)(C)C)cc(C)c1CC1=NCCN1.Cl [Xylometazoline hydrochloride] | 97.5 | 93.3 | 98.3 (inactive) | 110 (inactive)
45 | Cl.O=C(CCCN1CCC(O)(c2cccc(C(F)(F)F)c2)CC1)c1ccc(F)cc1 [Trifluperidol hydrochloride] | 101 | 111 | 98.4 (inactive) | 105 (inactive)

From the supplement of paper PMC7156485
